# Experimental data as given in PubChem BioAssay (EPA / NIEHS).
# Results filed as inconclusive are left out. Calls of active or inactive are those of the source. The calls were made as follows: active = hit-call score of the fitted dose curve at least 0.9, where 1 is the maximum; inconclusive = response in the unintended direction; inactive = score below 0.9.
# Test: ATG_XTT_Cytotoxicity: Cytotoxicity Assessment in the Attagene TRANS-FACTORIAL HepG2 Assay (AID 2283584);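 as to AC50: XTT signal for cell number as viability in transfected HepG2 cells; cells exposed to compound for 24 h before reading; active means loss of viability signal versus DMSO baseline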
# Outline: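 HepG2 cells transiently transfected with GAL4-UAS multiple reporter units, dosed 24 h; cytotoxicity read by XTT as loss of signal versus DMSO baseline.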
SMILES,outcome,AC50
CC(CC=O)c1ccccc1 (centres undefined),inactive,
CC=CC(=O)N(CC)c1ccccc1C,inactive,
Cc1cccc(N)n1,inactive,
N[C@H]1C(O)O[C@H](CO)[C@H](O)[C@@H]1O (some centres undefined),inactive,
CC(=O)[C@@]1(O)CC[C@H]2[C@@H]3C[C@H](C)C4=CC(=O)C=C[C@]4(C)[C@@]3(F)[C@@H](O)C[C@@]21C,inactive,
CCOCC(=O)O,inactive,
OCCN(CCO)c1ccccc1,inactive,
CC(=O)c1ccc[nH]1,inactive,
CCCC(=O)OCc1ccccc1,inactive,
CN1C(=O)N(C)C(O)C1O (centres undefined),inactive,
CCCCCCCCCCCSCC(=O)O,inactive,
O=C(O)c1cc2ccccc2nc1C(=O)O,inactive,
COc1cc(C)ccc1C(C)C,inactive,
CC(=O)OCC(=O)[C@@]12N=C(C)O[C@@H]1C[C@H]1[C@@H]3CCC4=CC(=O)C=C[C@]4(C)[C@H]3[C@@H](O)C[C@@]12C,inactive,
Cc1c(C)c([N+](=O)[O-])c(C(C)(C)C)c([N+](=O)[O-])c1C,inactive,
CC(C)c1ccc2c(c1)CC[C@H]1[C@](C)(CN)CCC[C@]21C,,9.98 µM (active)
O=c1c2ccccc2nnn1CCl,inactive,
CCCCCCCCCCCCCCCC[N+](C)(C)CC,inactive,
CCCOCCOCCOCCO,inactive,
O=C(O)CC(C(=O)O)C(CC(=O)O)C(=O)O (centres undefined),inactive,

SMILES,outcome,AC50
CC1=NC(C)OC1C (centres undefined),inactive,
CC(C)CCCC(C)CC=O (centres undefined),inactive,
CC1OC1C1CCC2(C)OC2C1 (centres undefined),inactive,
CC(C)COC(=O)C=Cc1ccccc1,inactive,
CC(=O)NS(=O)(=O)c1ccc(N)cc1,inactive,
O=C(Cl)c1cc(C(=O)Cl)cc(C(=O)Cl)c1,inactive,
COC(=O)c1cc(Cl)ccc1[N+](=O)[O-],inactive,
O=C1c2ccccc2C(=O)C1c1nc2ccccc2c(Br)c1O,inactive,
C/C=C\C/C=C/CCCCCCCCOC(C)=O,inactive,
Cc1cccc(N(C)C(=S)Oc2ccc3ccccc3c2)c1,inactive,
CCc1ccc2c(c1)C(=O)c1ccccc1C2=O,inactive,
COc1ccc(C(Cl)=C(c2ccc(OC)cc2)c2ccc(OC)cc2)cc1,inactive,
CCCCCC/C=C\CCCCCCCC(=O)O,inactive,
CCC(C)C=O (centres undefined),inactive,
O=c1[nH]nc(-c2ccc([N+](=O)[O-])o2)o1,inactive,
CC1=CC[C@H](C(C)C)C=C1,inactive,
NCCCN1CCN(CCCN)CC1,inactive,
COCC(C)N (centres undefined),inactive,
COCCOCCOCCOCCOC,inactive,
